Measured values as given in PubChem BioAssay (NCI).
This is part of a sample that, as a whole, favours compounds with a hit. Of some 83,000 tested, about 20% had one in any assay.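 Growth was measured after 48 h exposure to one concentration of compound in 96-well plates. Values under 10 count as active.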 Values without a mark were called inactive. Active and inactive are the calls of the source.

System: HL-60(TB) leukemia
Assay: NCI-60 one-dose screen, 48 h (100 = growth as untreated, 0 = no growth, -100 = all killed)
Details: 10 µM unless noted

SMILES	growth
COc1ccc(N=Nc2c(N)nn3c(-c4cc5cc(Br)ccc5oc4=O)ccnc23)cc1	102%
N#CC1=C(c2ccco2)Nc2c(c(-c3ccccc3)nn2-c2ccccc2)C12C(=O)Nc1ccc(Br)cc12 (stereo not drawn)	51.1%
CN(C)CCn1c2ccccc2c2nc3ccc([N+](=O)[O-])cc3nc21	5.67% (active)
N#Cc1c(-c2ccc(F)cc2)nc(SCc2ccc([N+](=O)[O-])cc2)nc1N1CCOCC1	82.7%
COc1ccc(-c2cc(C)nc3[nH]c(=O)sc23)cc1	75.6%
COC(=O)CNC(=O)COc1c(OC)c(OC)cc2oc(-c3cccc(C(=O)Nc4ccc(Cl)cc4)c3)cc(=O)c12	101%
C/C(=N\N=C1/C(=O)Nc2ccc(Cl)cc21)c1ccc2c(c1)Nc1ccccc1S2	8.43% (active)
COc1cc(C2CC(c3ccc(C(F)(F)F)cc3)=Nc3c(N)nc(N)nc3N2)ccc1Oc1nc(Nc2ccc(F)cc2)nc(N(C)C)n1 (stereo not drawn)	13.7%
O=C(/C=C/Nc1ccc2oc(=O)ccc2c1)c1cc2cc(Br)ccc2oc1=O	131%
O=C(NN1C(=O)/C(=C/C=C/c2ccc([N+](=O)[O-])o2)SC1=S)c1ccncc1	-30.4% (active)
Clc1ccc(/C=N/Nc2ncnc3sc4c(c23)CCN(Cc2ccccc2)C4)cc1	-8.28% (active)
CCCSc1nc(Nc2ccc(S(N)(=O)=O)cc2)c(C#N)c(-c2ccc(Cl)cc2)n1	46.3%
COC(=O)c1cc(C(C)=O)n2c3ccccc3c3ccccc3c12	101%
